40 compounds from PubChem BioAssay (NCI) can be followed below.

Several values for one entry are separate records, joined by “and”; a condition that tells them apart may be missing. Equal entries are not always repeated. Compounds without any hit were thinned out: in the full panel of roughly 83,000, 20% have a hit.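 Activity criterion: percent growth below 10, measured after cells in 96-well plates were exposed to a single compound concentration for 48 hours.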 Activity calls are given as the source filed them.

For this experiment, the system named is MDA-MB-468 breast. Description: NCI-60 one-dose screen, 48 h (100 = growth as untreated, 0 = no growth, -100 = all killed). The conditions noted are these: 10 µM unless noted.
Turning to `O=C(Nc1ccc(CO)cc1)c1ccccc1Nc1ccnc(C(F)(F)F)c1`, the growth is 123% (inactive).

Regarding `O=C1C(Cl)=C(Cl)C(Cl)(Cl)C(Cl)C1(Cl)Cl` (stereo not given), the growth was 115% (inactive). As to `CCN(CC)CC[n+]1cc2cc(OC)c(OC)cc2c2ccc3cc4c(cc3c21)OCO4`, the growth is -27% (active). The figure for `COc1ccc(-c2nc3sc(C)cn3c2/C=C/C(=O)c2cc(OC)c(OC)c(OC)c2)cc1` is 25.5% (inactive); for `CC(C)C(=O)c1ccc(Cl)s1` it is 91.6% (inactive); for `O=C(CCN1CCCC1)c1ccc([N+](=O)[O-])cc1` it is 85.3% (inactive). With `Nc1cccc2c1CN(C1CCC(=O)NC1=O)C2=O` (stereo not given), the growth was 84% (inactive).

In the case of `CC(C)(C)n1cc(-c2ccnc(NCCCNS(=O)(=O)c3ccc(Br)cc3)c2)c(-c2cccc(O)c2)n1`, the growth is 3.51% (active). The figure for `COC(=O)C(Cc1ccccc1)Nc1nc(NC(Cc2ccccc2)C(=O)OC)nc(N2CCOCC2)n1` (stereo not given) is 108% (inactive). With `Nc1ccn(C2O[C@H](CO)[C@@H](O)[C@@H]2O)c(=O)n1` (stereo not given in full), the growth was 78.3% (inactive).

For `COc1cc(/C=C/c2c(C(C)=O)c(C)nc3ccccc23)cc(OC)c1OC`, the growth was -4.86% (active). Regarding `CC/C=C\C[C@H](O)C/C=C1/C(=O)C=C[C@@H]1C/C=C\CCCCO`, the growth is 16.5% (inactive).

Consider `O=C(Oc1ccc(Cl)cc1[N+](=O)[O-])Oc1ccc(Cl)cc1[N+](=O)[O-]`, for which the growth is 114% (inactive).

With `CC1=CC(C)(C)NC(=S)N1c1ccc(Cl)cc1`, the growth is 97.6% (inactive) and 105% (inactive). With `CCN1C(=O)N(CC)C2SC(N/N=C/c3ccc(OC)cc3)=NC21` (stereo not given), the growth was 32.2% (inactive). For `O=[N+]([O-])c1ccc(C(c2ccccc2)c2ccccc2)cc1`, the growth is 101% (inactive). The figure for `NS(=O)(=O)c1cccc(NC(=O)C(=O)C2C(=O)Nc3ccccc32)c1` (stereo not given) is 101% (inactive). On to `CC(C)C[C@@H](NC(=O)[C@@H](Cc1ccccc1)NC(=O)c1cnccn1)B1Oc2ccc(C[C@H](NC(=O)[C@H](Cc3ccc4c(c3)OB([C@@H](CC(C)C)NC(=O)[C@@H](Cc3ccccc3)NC(=O)c3cnccn3)O4)NC(=O)[C@@H](N)CC3CCC4OB([C@@H](CC(C)C)NC(=O)[C@@H](CC5CCCCC5)NC(=O)C5CNCCN5)OC4C3)C(=O)NCCCC[C@@H]3NC(=O)[C@@H](Cc4ccccc4)NC(=O)[C@H](CC(=O)O)NC(=O)CNC(=O)[C@H](CCCNC(=N)N)NC3=O)cc2O1` (stereo not given in full), for which the growth was -41.5% (active).

With `COc1ccc2c(c1)c(/C(O)=C1\COC(=O)C1=O)cn2Cc1ccc(F)cc1`, the growth was 100% (inactive). The figure for `O=C(CCN1C(=O)/C(=C/c2ccc(O)cc2)SC1=S)Nc1ccc(Cl)cc1` is 95.3% (inactive); for `CCN(CC)CCOC(=O)N1c2ccccc2Sc2ccccc21` it is 96.3% (inactive); for `COC(=O)Nc1nc2ccc(C(=O)c3cccc(I)c3)cc2[nH]1` it is 2.93% (active). In the case of `O=S(=O)(c1ccccc1)n1ccc(-c2ccc3c(c2)CCO3)n1`, the growth is 42.4% (inactive).

`O=C(COc1ccc(/C=C2\Cc3ccccc3C2=O)cc1)c1ccc(Cl)cc1`: the growth is 111% (inactive). On to `CC(=O)N1N=C(c2cc3ccccc3oc2=O)CC1c1cn(-c2ccccc2)nc1-c1ccc(C)cc1` (stereo not given), for which the growth was 94.6% (inactive).

As for `CC1(C)OC(=O)C(=Cc2ccc(C#N)cc2)C(=O)O1`, the growth was 91.7% (inactive) and 96.1% (inactive). The figure for `CC(=O)n1nc(C(=O)OC(C)(C)c2ccccc2)c2ccccc21` is 93.3% (inactive); for `C=C[C@@]1(C)CC(=O)[C@@H](C(C)(C)c2cn(C)c3ccc(Br)cc23)C[C@@H]1O[Si](C)(C)C(C)(C)C` it is 100% (inactive). The figure for `Nc1ncnc2c1c(-c1ccc(Oc3ccccc3)cc1)nn2CC1SSCC1O` (stereo not given) is -24.8% (active). The figure for `CCc1nn2c(-c3ccc(Cl)cc3C)c(-c3cc(OC)c(OC)c(OC)c3)nc2s1` is 68.2% (inactive).

For `Cn1ccnc1C(=O)/C=C/c1ccc(C(=O)Nc2ccccc2F)cc1`, the growth is 22.3% (inactive). The figure for `CCN(CC)CCc1nc(-c2ccccc2)no1` is -1.63% (active) and 78.5% (inactive); for `CC(C)c1nn(-c2ccccc2)c(N2CCCCC2)c1/C=N/NC(N)=S` it is 89.6% (inactive). The figure for `N#Cc1cc2[nH]c3ccc(OC(F)(F)F)cc3c2oc1=O` is 95.2% (inactive). `CNCc1cccc2c1OCCOCCOCCC(C)S(=O)(=O)c1ccc(cc1)-c1cnc(N)c(n1)C(=O)N2` (stereo not given): the growth is 53.1% (inactive). The figure for `O=C1Nc2ccc(Cl)cc2/C1=N/c1nc(-c2ccc(F)cc2)cs1` is 27.6% (inactive). As for `O=C1c2c(c3c4cc(O)ccc4oc3c3[nH]c4ccccc4c23)C(=O)N1O`, the growth was -48.7% (active). The figure for `CN(C)CC(=O)Nc1ccc2ncnc(Nc3ccc(Oc4cccc(C(F)(F)F)c4)c(Cl)c3)c2c1` is -2% (active). The figure for `COc1ccc2sc(N(Cc3cccnc3)C(=O)c3ccc(C#N)cc3)nc2c1` is 73% (inactive); for `CCN1C(=O)N(CC)C2C1NN=C1SCC(=O)N12` (stereo not given) it is 18.2% (inactive).
